# According to the supplement of paper PMC10811239:
# Tested on: LEGO organoid PTCC (PTEN-/-; TP53-/-; CDKN2A-/-; CDKN2B-/-)
# Experiment: bioluminescence (viable cell) signal fold change after vs before treatment, normalised to DMSO (ratio); higher = more tumour cell growth / less inhibition
# Details: 10 µM; treatment time 6 days
# Experimental: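 Luc2-labelled iPSC-derived glioblastoma-like organoids (LEGOs, genotypes PT = PTEN-/-;TP53-/-, PTCC = plus CDKN2A/B-/-, PTN = plus NF1-/-) were treated with 10 uM drug for 6 days (applied every other day) at 37 C. Bioluminescence imaging was done before treatment and 2 days after the last dose. BLI signals were normalised to the DMSO control on the same day and then to the pre-treatment signal (N=3).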
row,Structure (SMILES),bioluminescence
1,OC[C@H]1O[C@@H](n2cnc3c2NC=NC[C@H]3O)C[C@@H]1O [Pentostatin],0.797
2,CC(=O)NCCCS(=O)(=O)[O-].CC(=O)NCCCS(=O)(=O)[O-].[Ca+2] [Acamprosate calcium],0.374
3,CNC(=O)c1cc(Oc2ccc(NC(=O)Nc3ccc(Cl)c(C(F)(F)F)c3)cc2)ccn1 [Sorafenib],0.105
4,CC(C)CN(C[C@@H](O)[C@H](Cc1ccccc1)NC(=O)O[C@H]1CCOC1)S(=O)(=O)c1ccc(N)cc1 [Amprenavir],0.498
5,O=c1cc(O)c(Cl)c[nH]1 [Gimeracil],0.774
6,CNC(=O)c1cc(Oc2ccc(NC(=O)Nc3ccc(Cl)c(C(F)(F)F)c3)cc2)ccn1.Cc1ccc(S(=O)(=O)O)cc1 [Sorafenib tosylate],0.343
7,Clc1ccc2c(c1)C(N1CCNCC1)=Nc1ccccc1O2 [Amoxapine],1.25
8,Nc1cccc2c1C(=O)N(C1CCC(=O)NC1=O)C2=O (stereo unspecified) [Pomalidomide],2.56
9,Nc1nc(NC2CC2)c2ncn([C@H]3C=C[C@@H](CO)C3)c2n1.Nc1nc(NC2CC2)c2ncn([C@H]3C=C[C@@H](CO)C3)c2n1.O=S(=O)(O)O [Abacavir sulfate],1.28
10,CC(=O)Oc1ccccc1C(=O)O [Aspirin],0.785
11,CO[C@H]1C(=O)[C@]2(C)[C@@H](OC)C[C@H]3OC[C@@]3(OC(C)=O)[C@H]2[C@H](OC(=O)c2ccccc2)[C@]2(O)C[C@H](OC(=O)[C@H](O)[C@@H](NC(=O)OC(C)(C)C)c3ccccc3)C(C)=C1C2(C)C [Cabazitaxel],7.3
